# BCR signal inh: qHTS Assay to Find Inhibitors of Chronic Active B-Cell Receptor Signaling. ABC-DLBCL IkBa-CBG/CBR reporter, luminescence ratio, 4 h. Potency, µM (top dose mostly 46.1 µM), for the others: at the top dose activity change, negative = inhibition, most hits filed as inhibitors. actives 0.05% (n = 340,000); active means well fitted inhibition curve with a large enough effect in the signal ratio, with a control signal flat, not every such curve was filed as active; inconclusive means small, poorly fitted or top-dose-only effect, or effect the other way, or a change in a side signal; the % refers to the signal ratio;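 further: potency means the concentration at half of the fitted maximal effect; plate controls were basal doxycycline-induced cells for no effect and cells given 10 µM MG132 for full effect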
#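 Compounds up to 46 uM were incubated four hours with TMD8 cells whose green CBG68 luciferase is fused to IkappaBalpha; red CBR luminescence normalised the signal, and concentration-effect curves were fitted to fusion, red and ratio data.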
# TDP1 cell CPT: qHTS for Inhibitors of human tyrosyl-DNA phosphodiesterase 1 (TDP1): qHTS in cells in presence of CPT. chicken DT40 Tdp1-/-;hTDP1 cells + 20 nM CPT, ATP luminescence, 48 h. Potency, µM (top dose mostly 46.2 µM), inactives show at the top dose activity change, negative = growth inhibition, actives largely listed as inhibitors. AID 686979, 2013. actives 12% (n = 420,000); further: potency means the concentration at half of the fitted maximal effect; on the % scale 0 is the no-effect control and ±100 the full control effect; nearly all actives have a fitted effect of over 55% in size
#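 Chicken DT40 Tdp1-/- cells complemented with human TDP1, 400 cells/well, exposed to compounds plus 20 nM camptothecin for at least 48 h at 37 C; viability read as ATP content by CellTiter-Glo luminescence.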
# DT40 TDP1 no CPT: qHTS for Inhibitors of human tyrosyl-DNA phosphodiesterase 1 (TDP1): qHTS in cells in absence of CPT | DT40 Tdp1-/- hTDP1 cells, no CPT, ATP luminescence, 48 h | Potency, µM (doses to about 46.2 µM), for inactives: at the highest dose activity change, negative = growth inhibition, actives largely listed as inhibitors | actives 15% (n = 420,000) | AID 686978, 2013; further: potency means the concentration at half of the fitted maximal effect; on the % scale 0 is the no-effect control and ±100 the full control effect; nearly all actives have a fitted effect of over 55% in size
#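 DT40 Tdp1-/-;hTDP1 cells, no CPT (DMSO vehicle only), 400 cells/well; compounds pin-transferred; ≥48 hr, 37 °C; CellTiter-Glo 30 min RT dark, luminescence read.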
# SW480 rereplic: A quantitative high throughput screen for small molecules that induce DNA re-replication in SW480 colon adenocarcinoma cells; SW480 DNA re-replication, Hoechst DNA content imaging, 48 h; Potency, µM (doses to about 46.1 µM), inactives show at the highest dose re-replication activation, hits mostly activators; actives 1.8% (n = 340,000); AID 624297, 2012; further: potency means the concentration at half of the fitted maximal effect; % of control where 0% means no effect; nearly all actives have a fitted effect of over 55% in size
#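 Per well, 250 cells were exposed to pinned compound for 48 hr. Nuclear DNA was visualised with Hoechst (40 min, 37 C) and total object intensity recorded by fluorescence scanning.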
# IL-1B inflam inh: qHTS for Inhibitors of Inflammasome Signaling: IL-1-beta AlphaLISA Primary Screen; AID 743279, 2014; THP-1 LPS/ATP IL-1B secretion, AlphaLISA, 16 h; hits give low values; activity change, % at 57.5 µM; actives 4.7% (n = 360,000); in the data active means activity change below about -50%; inconclusive means mostly about -30% to -49%; further: on the % scale 0 is the no-effect control and ±100 the full control effect
#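 THP-1 cells pretreated 1 hr with compounds (up to 57.5 uM final), then stimulated with LPS (250 ng/mL final) plus ATP (1.25 mM final); secreted IL-1B measured by AlphaLISA after 16 hr, decreased signal indicating inhibition.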
# MCF10A rerep: A quantitative high throughput screen for small molecules that induce DNA re-replication in MCF 10a normal breast cells. MCF 10A DNA re-replication, Hoechst nuclear intensity, 48 h. actives 2.9% (n = 350,000). Potency, µM (titrated, usually from 46.1 µM), without a hit: at the top dose activity, positive = re-replication, hits mostly activators. AID 624296, 2012; further: potency means the concentration at half of the fitted maximal effect; % of control where 0% means no effect; nearly all actives have a fitted effect of over 50% in size
# * marks the source's active call; other numbers are inactive results; ? = inconclusive; nt = no result given; [ ] = remark or other dose. Only some compounds are listed: those with a hit (about 19% of all), similar ones and a draw of the others. Unless noted, the call rests on the fitted dose curve; in most records, active means well fitted curve in the direction sought with a large enough effect; inconclusive means small, poorly fitted or top-dose-only effect, or another doubt; inactive means no such curve, though single readings can be large; an effect the other way counts as inactive or inconclusive.
SMILES,BCR signal inh,TDP1 cell CPT,DT40 TDP1 no CPT,SW480 rereplic,IL-1B inflam inh,MCF10A rerep
C[C@]12CCC3C(CC[C@H]4C[C@@H](O)CC[C@]34C)C1CC[C@@H]2OC(=O)[C@H](N)CCCCN (some centres not stated),-17%,?,?,?,-72*,?
CCCCOP(=O)(OCCCC)C(Nc1ccc(C(=O)OCC)cc1)c1ccncc1 (configuration not stated),-1%,?,12µM*,13%,-65*,?
CCOc1ccc(N2C(=O)/C(=C/c3ccc(C)o3)C(=O)NC2=S)cc1,8%,?,26µM*,1%,-6,10%
Cc1ccc(NC(=O)C2CCCN(C(=O)c3cnn(-c4ccccc4)c3-n3cccc3)C2)cc1 (configuration not stated),nt,15µM*,18µM*,nt,nt,nt
COc1ccc(C(=O)C2CCCN(CCO)C2)c(C)c1 (configuration not stated),-6%,-14%,?,3%,19,-7%
CCN(CC(=O)Nc1ccccc1C(F)(F)F)C(=O)Cn1c(=O)cnc2ccccc21,1%,-11%,-9%,-160%,14,-17%
CCCN(CCc1cccs1)[C@H]1CCc2c(O)cccc2C1,nt,?,?,9%,nt,5%
COc1ccc(CC(=O)Nc2ccc3c(C(F)(F)F)cc(=O)oc3c2)cc1OC,-1%,-15%,-16%,0%,10,-1%
COc1ccc(/C=C2\SC(=O)N(CCn3cnnn3)C2=O)cc1,-2%,-2%,-9%,?,-12,-14%
CN(C)C(=O)Oc1noc2cc(Cl)ccc12,?,-3%,-13%,-8%,-14,24%
C=CCn1c(O)c(C(C)=NCCC(c2ccccc2)c2ccccc2)c(=O)[nH]c1=O,-1%,21µM*,16µM*,32%,10,1%
COc1ccc2c(c1)NP(=S)(c1ccccc1)N2C (configuration not stated),nt,14%,-17%,-10%,-4,-6%
CCN1CCC[C@@H](OC(=O)C(c2ccccc2)c2ccccc2)C1,nt,nt,nt,-9%[20.6 µM],nt,-5%[20.6 µM]
N#Cc1cccc(NC(=O)N2CC3(CCN(C(=O)Oc4ccccc4)CC3)C2)c1,nt,-4%,?,nt,nt,nt
CCC(=NCc1ccco1)c1c(O)n(C2CCCCC2)c(=O)[nH]c1=O,7%,23µM*,?,2%,-1,23%
CCOC(=O)C12C(=O)OCC1C2c1ccccc1 (configuration not stated),nt,7%,-14%,nt,34,nt
COc1ccccc1CN1CCCC2(CCN(C(=O)Oc3ccccc3)CC2)C1,nt,9%,-18%,nt,nt,nt
COc1cc2nc(N(C)C)c(CNCCc3c[nH]c4ccccc34)cc2c(OC)c1OC,nt,6%[9.04 µM],-18%,nt,nt,nt
CC(N)[C@H](O)c1ccccc1 (some centres not stated),nt,3%,0%,nt,nt,nt
Cc1nc2cc([N+](=O)[O-])ccc2c(=O)n1-c1cccc(Br)c1,nt,?,18µM*,-2%,-12,0%
Cn1cc(NC(=O)CCl)cn1,?,?,?,15%,-102*,0%
CCN(CC)CCO[C@H]1CC[C@@]2(C)C(=CC[C@@H]3[C@H]2CC[C@]2(C)C(=O)CC[C@H]32)C1,nt,2.4µM*,2.4µM*,-4%,nt,12%
CC(Oc1ccc(Cl)cc1Cl)C(=O)Nc1ccc(S(=O)(=O)Nc2cnc3ccccc3n2)cc1 (configuration not stated),-13%,?,26µM*,-2%,46,?
COC(=O)[C@@H]1C[C@@]1(C)[C@@H](NP(=O)(c1ccccc1)c1ccccc1)c1ccccc1,2%,?,21µM*,7%,30,-6%
O=C(NP(=O)(N1CC1)N1CC1)c1cc(I)ccc1I,nt,1.5µM*,2.3µM*,14%,24,?
COc1ccc(C(=O)C2CCCN(Cc3ccc(C)s3)C2)c(OC)c1 (configuration not stated),?,?,21µM*,1%,6,0%
CCOC(=O)c1cnc(SCc2ccc(Cl)c(Cl)c2)nc1N1CC1,nt,0.58µM*,0.82µM*,4.1µM*,-14,13µM*
CC(C)(C)n1nnnc1C(CCc1ccccc1)N1CCC2(CC1)C(=O)NCN2c1ccccc1 (configuration not stated),nt,21µM*,15µM*,nt,-60*,nt
Clc1ccc(COC(Cn2ccnc2)c2ccc(Cl)cc2Cl)cc1 (configuration not stated),?,23µM*,21µM*,?,0,?

# High-throughput results from PubChem.
